{
  "source": "PubChem BioAssay (NCI)",
  "note": "This is part of a sample that, as a whole, favours compounds with a hit. Of some 83,000 tested, about 20% had one in any assay.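 The endpoint reported here, percent growth, reads 100 for growth as untreated, 0 for no net growth and -100 for all cells dead.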 Values without a mark were called inactive. Activity calls are given as the source filed them. How the source made its calls: active means growth percent below 10; inactive means the rest.",
  "data": [
    {"test_system": "M14 melanoma", "assay": "NCI-60 one-dose screen, 48 h (100 = growth as untreated, 0 = no growth, -100 = all killed)", "settings": "10 µM", "values": [
      {"smiles": "O=C(Nc1ccc(I)cc1F)c1cc(-c2ccc(F)cc2F)ccc1O", "growth": "28.8%"},
      {"smiles": "COc1cccc(/C=C2\\N=C(C)N(CCc3ccc(S(N)(=O)=O)cc3)C2=O)c1", "growth": "100%"},
      {"smiles": "CC1=C2C(=C[C@@](C)(COCOCCCl)[C@@H]2O)C(=O)[C@](C)(O)C12CC2", "growth": "-16% (active)"},
      {"smiles": "Nc1n[nH]c2cccc(C#Cc3cccc(NC(=O)Nc4cc(C(F)(F)F)cc(C(F)(F)F)c4)c3)c12", "growth": "-9.94% (active)"},
      {"smiles": "O=C(N=Nc1c(O)[nH]c2ccc(Br)cc12)c1ccc2nc(-c3ccccc3)[nH]c2c1", "growth": "-85.9% (active)"},
      {"smiles": "COc1cccc(-c2ccc(/C=N/NC(=O)c3[nH]c4ccc(Br)cc4c3-c3ccccc3)o2)c1", "growth": "16.7%"},
      {"smiles": "COc1cc2c(cc1OC)CN(CCCCOc1cc(O)c3c(=O)cc(-c4ccccc4)oc3c1)CC2", "growth": "-21% (active)"},
      {"smiles": "COc1ccc(CCN2C(=O)/C(=C/c3csc(C#N)n3)SC2=S)cc1", "growth": "-40.6% (active)"},
      {"smiles": "N#Cc1c(NC(=O)c2ccc(C(O)(C(F)(F)F)C(F)(F)F)cc2)sc2c1CCC(=O)C2", "growth": "-68% (active)"},
      {"smiles": "Cn1cc(-c2cc(N)n3nc(-c4c[nH]c5ccc(Br)cc45)cc3n2)c2cc(Br)cnc21", "growth": "-90.6% (active)"},
      {"smiles": "COc1ccccc1[C@H]1C(C(=O)c2ccc(Cl)cc2)C2(N[C@@H]1c1ccccc1)C(=O)Nc1ccccc12", "note": "(stereo partly drawn)", "growth": "5.88% (active)"},
      {"smiles": "CC(=O)Nc1ccc(-c2cn(-c3cccc(C(=O)Nc4cc(C(F)(F)F)cc(C(F)(F)F)c4)c3)nn2)cn1", "growth": "4.5% (active)"},
      {"smiles": "CCCCCCCCCCCCCCCCCCCC(=O)NCCc1c[nH]c2ccc(OC(=O)CCCC(=O)OCCOOCCOOCCOOCCOOCCOOCCOOCCOOCCOOCCOOCCOOCCOOCCOC)cc12", "growth": "56.4%"}
    ]}
  ]
}
